In the library only some 2.9% were active in any assay of this set; here they are far more common.
BioA inh: BioA (M. tuberculosis) enzyme inhibition. purified M. tuberculosis BioA enzyme, plate reader. inhibition, % at 9.99 µM. 360,000 compounds, 0.096% hits. AID 602481; in the data active means inhibition above about 40%
GDH-TPI counter-1: inhibits GDH-TPI coupling enzymes, artifact for Mtb FBA screen; GDH-TPI coupled enzyme counterscreen, NADH absorbance; inhibition, % at 4.8 µM; 360,000 compounds, 1.2% hits; AID 588335; in the data active means inhibition above about 30%;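 further: 0% = DMSO wells and 100% = wells lacking the enzyme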
FBA Mtb inh: Mtb fructose-bisphosphate aldolase inhibition. P9WQA3. purified M. tuberculosis FBA, fluorescence read-out. inhibition, % at 1 µM. 360,000 compounds, 2.3% hits. AID 588726;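 further: 0% = vehicle and 100% = reference inhibitor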
Target sequence (P9WQA3 whole entry, looked up): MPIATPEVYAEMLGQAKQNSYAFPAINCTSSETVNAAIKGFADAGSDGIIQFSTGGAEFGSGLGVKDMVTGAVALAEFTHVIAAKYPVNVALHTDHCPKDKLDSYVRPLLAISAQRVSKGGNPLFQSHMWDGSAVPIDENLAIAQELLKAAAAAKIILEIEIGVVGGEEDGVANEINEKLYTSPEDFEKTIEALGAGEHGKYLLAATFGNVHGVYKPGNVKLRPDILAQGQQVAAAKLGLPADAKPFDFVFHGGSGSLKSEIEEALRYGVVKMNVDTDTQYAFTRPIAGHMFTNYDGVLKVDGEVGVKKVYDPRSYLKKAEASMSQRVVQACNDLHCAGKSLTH
Mtb hypoxia inh: reduces hypoxia-regulated biosensor signal in M. tuberculosis; AID 1159583; 300,000 compounds, 0.1% hits; M. tuberculosis hypoxia-regulated fluorescent reporter, fluorescence; fluorescence inhibition, % (concentration not given with the values); in the data active means fluorescence inhibition mostly above about 23%, no sharp cut-off; inactive means mostly below about 17%
FadD28 binding: M. tuberculosis FadD28 bisubstrate binding inhibition; inhibition, % at 12.5 µM; 360,000 compounds, 0.22% hits; FadD28 bisubstrate probe binding, fluorescence polarization; in the data active means inhibition above about 8.5%, passing the limit was not always enough
Mtb FBA confirm: confirmation of M. tuberculosis fructose-bisphosphate aldolase inhibitors | AID 651616 | inhibition, % at 1 µM | shares compounds with FBA Mtb inh | purified M. tuberculosis FBA, fluorescence read-out | 5,600 compounds, 78% hits;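 further: 0% = vehicle wells and 100% = reference inhibitor wells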
GDH-TPI counter-2: GDH-TPI inhibition counter-screen for FBA inhibitors; shares compounds with FBA Mtb inh; AID 652141; 5,600 compounds, 81% hits; GDH-TPI coupled enzyme counterscreen, fluorescence; inhibition, % at 1 µM; in the data active means inhibition above about 10%
Numbers without * were called inactive; . = not tested or not shown; + = active, no number. Unless noted, no stated cut-off is given here; in the data, active means inhibition above about 27%; inactive means the rest.

SMILES | BioA inh | GDH-TPI counter-1 | FBA Mtb inh | Mtb hypoxia inh | FadD28 binding | Mtb FBA confirm | GDH-TPI counter-2
CC(C)SCC(=O)Nc1ncc2c(n1)-c1ccccc1CC2 | . | 7.4 | 28.8* | 9.8 | -1.6 | 3.2 | 1.7
Oc1ccc(-c2nc3ccccc3s2)cc1 | . | 12.1 | 94.4* | 4.6 | -2.2 | 75.4* | 63.2*
O=C(CN1C(=O)S/C(=C\c2ccccc2)C1=O)NC1CCS(=O)(=O)C1 (stereo not drawn) | -0.5 | 28.6 | 1.5 | 0.3 | -3.8 | . | .
Cc1ccc(NC(=O)Cn2nc(C)c([N+](=O)[O-])c2C)cc1C | -1.6 | -1.8 | 36.5* | -1.2 | -2.8 | -5.3 | -6.3
FC(F)(F)c1cccc(-c2nc3nc(Cl)c(Cl)nc3[nH]2)c1 | -1.7 | 36.0* | 31.3* | . | -5.3 | 34.9* | 42.0*
NNc1ccc2c(C(F)(F)F)cc(C(F)(F)F)nc2n1 | 0.2 | 6.2 | 29.7* | 12.2 | -0.4 | 80.0* | 61.8*
C[C@H]1CN([C@@H](C)CO)C(=O)c2cc(C#CC(C)(C)O)cnc2O[C@H]1CN(C)C(=O)c1ccccc1F | 3.8 | . | . | . | . | . | .
COc1ccc(C=NNC(=O)c2cc(-c3ccccc3)nc3ccccc23)cc1O | . | . | . | 7.5 | . | . | .
CCN(CC(=O)Nc1c(F)cccc1F)C(=O)CCc1ccc(OC)cc1 | . | -2.9 | -0.6 | -1.3 | -0.1 | . | .
N/C(=N\N=Cc1ccc(F)cc1)NN=Cc1ccc(F)cc1 | . | . | . | 1.7 | . | . | .
NC(=O)c1ccccc1NC(=O)/C=C/c1ccc(Cl)cc1 | -1.1 | -6.1 | 1.7 | -0.9 | -3.8 | . | .
Cn1c2ccccc2c2c(C(=O)N3CCC4(CC3)OCCO4)cn(C3CCCCC3)c(=O)c21 | 0.0 | -0.4 | 14.8 | . | -2.6 | . | .
COc1ccc(S(=O)(=O)Nc2ccc3c(c2)C(=O)N([C@@H](C)CO)C[C@@H](C)[C@@H](CN(C)C(=O)Nc2ccccc2)OCCCC[C@@H](C)O3)cc1 | -6.0 | . | . | . | . | . | .
c1ccc2c(c1)NC(c1ccncc1)n1c-2nc2ccccc21 (stereo not drawn) | -1.1 | 10.6 | 55.5* | . | -1.2 | 0.5 | -5.0
COc1ccc(N2CC(NS(=O)(=O)c3cccnc3)CC2=O)cc1OC (stereo not drawn) | -1.0 | 0.7 | 29.6* | -1.0 | -1.5 | 106.2* | 76.9*
COc1ccc(NC(=O)C2(C)Cc3c(-c4ccc5c(c4)OCO5)ccnc3O2)cc1 (stereo not drawn) | 2.2 | 6.2 | 36.5* | . | -1.2 | + | +
COc1ccc(-c2nc3ccc(C)cn3c2Cc2cccc(F)c2)cc1OC | 2.0 | . | 59.5* | . | -10.7 | 66.4* | 65.4*
COc1ccccc1S(=O)(=O)N(C)C[C@@H]1Oc2cc(C#CCC3CCCC3)ccc2S(=O)(=O)N([C@@H](C)CO)C[C@@H]1C | -3.0 | . | . | . | . | . | .
CC(SCc1nc2sc3c(c2c(=O)[nH]1)CCCC3)C(=O)Nc1ccccn1 (stereo not drawn) | -0.3 | 6.0 | 37.4* | 5.8 | -0.9 | 127.3* | 92.4*
C[C@H]1CN([C@@H](C)CO)S(=O)(=O)c2ccc(-c3ccccc3)cc2O[C@H]1CN(C)C(=O)C1CC1 | 2.4 | . | . | . | . | . | .
CC(=NNC(=O)NC12CC3CC(CC(C3)C1)C2)c1ccccc1 | . | . | . | 13.1 | . | . | .
CCSc1nc(-c2ccc(OC)cc2)ccc1C#N | 2.5 | 13.3 | 42.3* | 1.8 | -1.0 | 83.9* | 80.2*
CCC1(c2ccc(F)cc2)NC(=O)N(CC(=O)Nc2ccc(-c3nc4ccc(C)cc4s3)cc2)C1=O (stereo not drawn) | -1.2 | 23.5 | 41.4* | 1.9 | -1.0 | + | 149.6*
CCCCN(C)Cc1c(C)[nH]c2ccc(OCC)cc2c1=O | 0.4 | 27.4 | 34.9* | 7.2 | -2.6 | 5.1 | -4.6
Cc1nn(-c2ccc(F)cc2)c2sc(C(=O)OC3CCOC3=O)cc12 (stereo not drawn) | 0.0 | 8.4 | 86.0* | . | -0.7 | 74.2* | 59.0*
SMILES | BioA inh | GDH-TPI counter-1 | FBA Mtb inh | Mtb hypoxia inh | FadD28 binding | Mtb FBA confirm | GDH-TPI counter-2
CCCCNc1c(-c2ccc(-c3ccc(OC)cc3)c(OC)c2)nc2ccccn12 | 1.0 | 22.9 | 72.8* | 6.5 | -0.7 | 82.3* | 59.3*
Cc1ccc2oc(=O)c3cc(C(=O)NCCCN4CCCC(C)C4)sc3c2c1 (stereo not drawn) | -5.1 | 27.4 | 4.8 | 2.3 | -1.7 | . | .
c1ccc2nc3[nH]cnc3nc2c1 | -2.2 | 21.2 | 42.0* | -1.4 | -0.8 | 154.4* | 101.3*
CCOc1ccc(NC(=S)N(CCN2CCOCC2)Cc2cc3cc4c(cc3[nH]c2=O)OCCO4)cc1 | -2.5 | 12.9 | 11.8 | 3.6 | -3.0 | . | .
CN(C)c1oc(/C=C/c2ccccc2)nc1C#N | . | 24.1 | . | 2.8 | -3.5 | . | .
Cc1coc2c(C)c3oc(=O)c(CCC(=O)NCCC(=O)O)c(C)c3cc12 | -0.1 | 11.6 | 12.1 | -5.1 | 0.5 | . | .
COc1ccccc1-c1sc2cc3c(cc2c1C#Cc1cncn1C)OCO3 | -3.2 | 10.0 | 47.5* | 13.4 | -22.4 | 88.4* | 61.0*
COc1ccc(-c2nc3c(c(=O)[nH]c(=O)n3Cc3ccccc3)n2CCO)cc1 | 0.2 | -3.1 | 38.9* | 6.8 | 0.0 | 170.2* | 142.9*
Cc1noc(C)c1NC(=O)N(C)C[C@@H]1Oc2ccc(NC(=O)Cc3cn(C)c4ccccc34)cc2CC(=O)N([C@H](C)CO)C[C@H]1C | -2.5 | . | . | . | . | . | .
CCN(CC)CCN1C(=O)c2ccccc2NC1c1cc(OC)c(OC)c(OC)c1 (stereo not drawn) | -1.8 | 9.3 | 107.0* | 10.3 | -2.3 | + | +
COc1ccc(-c2ccc(C(=O)NCC(C)C)c3occc23)c(C)c1 | 0.1 | 9.7 | 57.7* | . | -14.8 | 166.4* | 132.1*
CCCn1c(-c2cccs2)nc2c1c(=O)[nH]c(=O)n2Cc1ccccc1 | 1.5 | 5.7 | 32.5* | -6.3 | -3.2 | 130.5* | 102.4*
CCOC(=O)CNC(=O)CSc1nnc(-c2ccccc2)n1Cc1ccco1 | 2.8 | -5.6 | 98.1* | . | -2.8 | 50.2* | 39.0*
Cc1noc(C)c1S(=O)(=O)Nc1ccc2c(c1)C(=O)N([C@H](C)CO)C[C@H](C)[C@H](CN(C)Cc1ccc3c(c1)OCO3)O2 | 0.4 | . | . | . | . | . | .
CC(C)c1cn(CC[C@H]2CC[C@@H](NC(=O)C3CCC3)[C@H](CO)O2)nn1 | -2.0 | . | . | . | . | . | .
Cc1noc(C)c1NC(=O)N(C)C[C@@H]1OCCCC[C@@H](C)Oc2ccc(NC(=O)Nc3ccccc3)cc2C(=O)N([C@H](C)CO)C[C@@H]1C | -5.5 | . | . | . | . | . | .
Cc1ccc(C(O)c2ncc(-c3cccc4ccccc34)[nH]2)cc1F (stereo not drawn) | 0.5 | 0.9 | 27.1* | . | -0.7 | 19.4 | 13.3*
Cn1c(=O)c2cc(NC(=O)NCc3ccc(Cl)cc3Cl)ccc2n1Cc1ccc(F)cc1 | -0.3 | 11.1 | 88.8* | . | -0.4 | + | 165.3*
C[C@@H]1CCCCO[C@H](CN(C)Cc2ccc(C(=O)O)cc2)[C@H](C)CN([C@H](C)CO)C(=O)c2cc(NC(=O)Nc3ccccc3)ccc2O1 | 0.1 | . | . | . | . | . | .
CCN(CC)Cc1c[nH]c2ccccc12 | 0.1 | 11.5 | 1.1 | . | -0.1 | . | .
